Only some compounds are listed: those with a hit (about 2.1% of all), similar ones and a draw of the others.
Giardia kill – Small Molecules that selectively kill Giardia lamblia: qHTS. Giardia lamblia trophozoite viability. activity change, % at 7.66 µM, hits read low. 0.15% of 340,000 active. AID 540267, 2011; in the data active = activity change below about -80%; inconclusive = between about -30% and that limit;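 note: parasites exposed to compound for two days anaerobically before the ATP read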
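Anaerobic 48 hrs incubation at 37 deg C of 100 trophozoites/well with test compounds; ATPLite 1-Step luminescence, 15-30 min RT, reports cellular ATP as viability.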
p53 reactivator – qHTS assay for re-activators of p53 using a Luc reporter; Potency, µM (doses to about 92.2 µM), hits mostly activators; AID 504706, 2011; H1299 p53-A138V BP100-luciferase reporter, luminescence, 24 h; 0.063% of 320,000 active; note: nearly all actives have a fitted effect of over 45% in size
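H1299 (p53-null), stable ts p53-A138V + BP100-Luc; 1000 cells/well, Opti-MEM/10% FBS; cpd 4 pt, 1:5; 24 h, 37 deg C, 5% CO2; detection reagent 10 min RT; luminescence.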
ClpP mod – qHTS Assay for Activators of ClpP; purified B. subtilis ClpP, FRET peptide cleavage, 20 min; Potency, µM (doses to about 57.5 µM); 1.9% of 340,000 active; ATP-dependent Clp protease proteolytic subunit (Bacillus subtilis (strain 168)), P80244; active = well fitted falling curve with a large enough effect; inconclusive = small, poorly fitted or top-dose-only effect; inactive = no such curve, though single readings can be large or run the other way; note: the source files actives as falling curves though it sought activators and does not explain the sign; nearly all actives have a fitted effect of over 65% in size
Target sequence (P80244 whole entry, looked up): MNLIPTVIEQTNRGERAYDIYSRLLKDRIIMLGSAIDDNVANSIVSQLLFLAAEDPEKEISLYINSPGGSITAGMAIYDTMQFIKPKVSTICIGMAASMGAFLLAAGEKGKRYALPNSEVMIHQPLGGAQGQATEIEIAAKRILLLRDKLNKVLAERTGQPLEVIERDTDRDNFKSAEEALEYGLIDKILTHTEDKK
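FRET quenching reversal measured ClpP activation: 10 microg/mL B. subtilis ClpP at pH 8 with the FRET-FV decapeptide, read at 430 nm after 320 nm excitation. The 20-min minus 0-min signal was scaled between DMSO/no-enzyme wells and ADEP (5.8 microM final).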
B2AR arrestin – qHTS assay of beta-arrestin-biased ligands of beta2-adrenergic receptor; Potency, µM (top dose mostly 46.1 µM), hits mostly activators; 0.02% of 330,000 active; beta-arrestin recruitment to beta2AR, cell-based reporter; Beta-2 adrenergic receptor (Homo sapiens), P07550; AID 492947, 2010; note: nearly all actives have a fitted effect of over 65% in size
Target sequence (P07550 whole entry, looked up): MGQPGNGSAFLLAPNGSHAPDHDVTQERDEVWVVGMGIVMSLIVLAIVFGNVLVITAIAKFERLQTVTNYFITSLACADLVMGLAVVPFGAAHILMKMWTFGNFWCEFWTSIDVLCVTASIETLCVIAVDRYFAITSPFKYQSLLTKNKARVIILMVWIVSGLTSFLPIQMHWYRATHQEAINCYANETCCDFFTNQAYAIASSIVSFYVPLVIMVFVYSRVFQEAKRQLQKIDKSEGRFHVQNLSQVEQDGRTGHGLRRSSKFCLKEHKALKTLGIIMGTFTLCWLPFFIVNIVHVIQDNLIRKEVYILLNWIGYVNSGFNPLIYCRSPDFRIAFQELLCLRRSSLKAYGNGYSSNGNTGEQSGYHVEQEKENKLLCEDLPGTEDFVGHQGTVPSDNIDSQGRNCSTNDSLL
Mito fusion yeast – qHTS Assay for Small Molecule Inhibitors of Mitochondrial Division or Activators of Mitochondrial Fusion. 0.23% of 320,000 active. S. cerevisiae fusion-defective mutant growth rescue, CellTiterGlo 48 h. Potency, µM (top dose mostly 46.1 µM), usual class: activators; note: nearly all actives have a fitted effect of over 45% in size
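Read-out: ATP-based luminescence (CellTiterGlo, 10 min ambient) reporting growth of fusion-defective ts yeast after 48 hours at 37C on glycerol/ethanol YPEG medium in the presence of compound.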
uPA generation – qHTS for Inhibitors of Cell Surface uPA Generation | cell surface uPA generation assay, qHTS | Potency, µM (doses to about 38.3 µM), most hits filed as inhibitors | 0.31% of 330,000 active; active = well fitted inhibition curve with a large enough effect; inconclusive = small, poorly fitted or top-dose-only effect; inactive = no such curve, though single readings can be large or run the other way; tested in mouse RAW 264.7 cells; note: nearly all actives have a fitted effect of over 55% in size
Of the large screens only hits and unclear results are named; the others gave an inactive call. Unless noted, calls come from the whole dose curve; as a rule, active = well fitted curve in the direction sought with a large enough effect; inconclusive = small, poorly fitted or top-dose-only effect, or another doubt; inactive = no such curve, though single readings can be large; an effect the other way counts as inactive or inconclusive.

Cc1cc(N2CCOCC2)nc(N2CCOCC2)c1C#N	none (no result: Giardia kill, p53 reactivator, B2AR arrestin, Mito fusion yeast, uPA generation)
CCc1nc2sc3ccccc3c(=O)c2c(=O)n1Cc1ccco1	none
Cc1ccc(Cl)cc1NS(=O)(=O)c1ccc(N2CCCCS2(=O)=O)cc1	none (no result: Giardia kill, p53 reactivator, B2AR arrestin, Mito fusion yeast, uPA generation)
CCN1CCCC1CNC(=O)c1ccc2c(=O)n(CCOC)c(=O)[nH]c2c1 (centres undefined)	ClpP mod 32µM
CSc1ccc(CCNC(=O)c2cc3cc(S(=O)(=O)N4CCCCC4)ccc3n2C)cc1	ClpP mod 22µM (no result: Giardia kill, p53 reactivator, B2AR arrestin, Mito fusion yeast, uPA generation)
O=C(Nc1ccc2c(c1)C(=O)N(C1CCCCC1)C2=O)C1CCCO1 (centres undefined)	ClpP mod 31.6µM
Cc1ccccc1CNC(=O)c1ccc(CSc2nc3cccnc3n2Cc2ccccc2)cc1	none (no result: Giardia kill, p53 reactivator, B2AR arrestin, Mito fusion yeast, uPA generation)
Cc1cccc(N(Cc2cc3ccccc3[nH]c2=O)S(=O)(=O)c2ccccc2)c1	ClpP mod 31.6µM
CCCCC(=O)Nc1ccccc1C(=O)OCC(=O)c1ccc2c(c1)OCCO2	p53 reactivator 44.7µM
CCC1CCCCN1CCCNC(=O)c1ccc2c(=O)n(CCOC)c(=O)[nH]c2c1 (centres undefined)	none (no result: ClpP mod)
CNC(=S)N/N=C1\C(=O)c2cccc3cccc1c23	B2AR arrestin 3.5µM
CC(C)CNC(=O)CSc1nc2scc(-c3ccccc3)c2c(=O)[nH]1	ClpP mod 22µM
CCCSc1nc(N2CCOCC2)c2c(c1C#N)CCCC2	none
O=C(c1ccc(S(=O)(=O)N2CCCC2)cc1)N1CCCCC1	none
CCCCCCNc1cc2n(c(=O)n1)CCc1cc(OC)c(OC)cc1-2	ClpP mod 15.8µM (no result: uPA generation)
COc1ccc(NC(=O)CN2C(=O)NC3(CCCc4ccccc43)C2=O)c(OC)c1 (centres undefined)	ClpP mod 16µM (no result: Mito fusion yeast)
CCC(C(=O)Nc1cc(C(F)(F)F)ccc1Cl)n1nc(C)c2sc3ccccc3c2c1=O (centres undefined)	none (no result: Giardia kill, p53 reactivator, B2AR arrestin, Mito fusion yeast, uPA generation)
COc1ccc(N2CCN(C(CNC(=O)C(=O)NCCc3ccccc3)c3cccnc3)CC2)cc1 (centres undefined)	none (no result: Giardia kill, p53 reactivator, B2AR arrestin, Mito fusion yeast, uPA generation)
Cc1ccc(C)c(N2CCN(C(=O)c3cc(S(=O)(=O)N4CCCC4)c[nH]3)CC2)c1	none (no result: Giardia kill, p53 reactivator, B2AR arrestin, Mito fusion yeast, uPA generation)
COc1ccc(C)cc1NC(=O)CNC(c1ccccc1)c1ccc(C)cc1 (centres undefined)	Giardia kill inconclusive, uPA generation 1.78µM
FC(F)(F)c1cc(-c2ccccc2)nc(NC2CCCC2)n1	ClpP mod 32µM
COc1ccc(-c2cc(C(=O)NN)[nH]n2)cc1OC	uPA generation 10µM
COc1cc(-c2nc(Cn3nnc(C(=O)Nc4cccc(Cl)c4)c3C)c(C)o2)cc(OC)c1OC	none (no result: Giardia kill, p53 reactivator, B2AR arrestin, Mito fusion yeast, uPA generation)
Cc1ccc2nc3sc(C(=O)Nc4ccc(F)cc4)cc3cc2c1	none (no result: Giardia kill, p53 reactivator, uPA generation)
CCN(CC)c1ccc(/C=N/NC(=O)CNC(=O)C2COc3ccccc3O2)c(O)c1 (centres undefined)	p53 reactivator 18µM
COc1ccc(-c2nsc(C(=O)N(c3ccc(F)cc3)C(C(=O)NC3CCCC3)c3ccc(OC)cc3)c2N)cc1 (centres undefined)	ClpP mod 15.8µM
O=C(CN1C(=O)c2cccc3cccc(c23)C1=O)N1CCCCCC1	ClpP mod 28µM (no result: uPA generation)
CC(Sc1cccc2cccc(C(=O)O)c12)C(=O)O (centres undefined)	ClpP mod 14µM
COc1cc(C(=O)NCCOc2ccccc2)cc(OC)c1OC	none
Clc1ccc(CSc2nc(NCCc3ccccc3)c3ccccc3n2)cc1	none (no result: Giardia kill, p53 reactivator, B2AR arrestin, Mito fusion yeast, uPA generation)
CN(C)c1ccc(/C=C/c2c(F)cnc3ccccc23)cc1	none (no result: Giardia kill, p53 reactivator, B2AR arrestin, Mito fusion yeast, uPA generation)
COc1ccc(NS(=O)(=O)c2cccc(C(=O)NCC(c3ccc(OC)cc3)N3CCCC3)c2)cc1 (centres undefined)	ClpP mod 28µM
Cc1ccc(N(C)S(=O)(=O)c2ccc(-c3cc(C)no3)s2)cc1	uPA generation 2.24µM
O=S(=O)(Nc1nc2ccccc2nc1Nc1ccccc1Br)c1ccccc1	none (no result: Giardia kill, p53 reactivator, B2AR arrestin, Mito fusion yeast, uPA generation)

Assay outcomes as filed in PubChem BioAssay.
